p-CIP stab down – compounds decreasing mouse p/CIP protein stability | Q05BA5 | decrease of EGFP signal, % at 10 µM | hit rate 0.01% among 290,000 | AID 1984 | F442A p/CIP-EGFP cells, EGFP fluorescence, 16 h;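 active means EGFP signal decrease of at least 30% at 10 µM or well 3 SD below plate mean, unless failing retest; inactive means the rest, including hits failing retest or dose response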
VLA-4 inh – inhibition in a human VLA-4 binding assay. P13612. VLA-4 expressing cells, ligand binding flow cytometry. inhibition, % (about 7 µM as worked out from the volumes in the protocol). hit rate 0.2% among 330,000. AID 2557; in the data active means inhibition above about 50%
GPR7 antagonist – human neuropeptides B/W receptor 1 antagonism | hit rate 1.1% among 290,000 | GPR7-expressing cells, fluorescence antagonist assay | inhibition, % at 4.4 µM | AID 1861; in the data active means inhibition above about 16%, passing the limit was not always enough;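 further: cells stimulated with the agonist NPW; 0% = agonist with vehicle and 100% = vehicle without agonist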
Target sequence (P48145 whole entry, looked up): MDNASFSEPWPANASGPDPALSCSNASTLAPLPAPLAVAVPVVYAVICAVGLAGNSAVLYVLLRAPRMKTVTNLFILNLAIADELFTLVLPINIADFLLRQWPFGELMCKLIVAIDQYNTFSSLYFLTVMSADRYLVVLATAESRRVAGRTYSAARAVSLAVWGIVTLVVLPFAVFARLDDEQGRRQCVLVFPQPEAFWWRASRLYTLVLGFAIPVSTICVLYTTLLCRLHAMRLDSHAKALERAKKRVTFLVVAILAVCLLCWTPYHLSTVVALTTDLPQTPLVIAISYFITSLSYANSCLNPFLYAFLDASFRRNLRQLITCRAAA
JMJD2C inh – inhibitors of human GASC-1 (JMJD2C) demethylase; GST-JMJD2C(1-420) H3K9me3 demethylation, DELFIA europium; inhibition, % at 2.35 µM; hit rate 0.069% among 330,000; AID 2099;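 active means more than half of a compound's replicate wells show inhibition beyond 50%, single wells judged on their own value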;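 further: signal counts dimethyl H3K9 product captured on neutravidin plate; 0% = median of DMSO wells and 100% = 0.3 times that DMSO median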
The depositor's hits bear a star; i = inactive; / = no result shown. Shown are actives, neighbours in structure and some others; about 1.2% of the full set was active somewhere.

SMILES	p-CIP stab down	VLA-4 inh	GPR7 antagonist	JMJD2C inh
CCOc1ccccc1OCC(=O)Nc1ccc(N2CCCCC2)cc1	-1	-15	17*	-12
CCOc1ccc(CN(C)CC(=O)Nc2ccc3c(c2)CCC3)cc1OC	-12	3	-9	-6
C#CCN(Cc1ccccc1)S(=O)(=O)C=C	/	10	/	-1
CSc1ccc(CN2CCN(Cc3ccc([N+](=O)[O-])cc3)CC2)cc1	-2	22	31*	-24
O=C(CCCSc1nc2ccccc2[nH]1)N1CCN(c2ccc([N+](=O)[O-])cc2)CC1	-3	10	18*	-8
CCC(=O)Nc1ccccc1C(=O)OCC(=O)c1ccc2ccccc2c1	-11	3	19*	1
c1ccc(CN2CCC(Nc3nc(-c4cccs4)nc4ccccc34)CC2)cc1	1	18	20*	-15
Cc1ncsc1C(=O)N1CCCC(CNS(=O)(=O)c2cccs2)C1 (stereo not drawn)	-10	-21	-13	1
Cc1ccc2nc(CSc3nnc4ccccn34)cc(=O)n2c1	4	15	17*	1
COc1ccc2sc(NC(=O)NC(=O)c3c(Cl)cccc3Cl)nc2c1	3	5	20*	-30
COc1ccc(/C=C2\Sc3ccc(C(=O)N4CCCC4)cc3N(C)C2=O)cc1OC	-12	2	-1	53*
O=C(CNCCO)N1N=C(c2cccs2)CC1c1cccs1 (stereo not drawn)	0	1	4	3
Cc1ccc(-c2ccccc2[C@@H]2C[C@H]3CN(C)C(=O)[C@]34CCCN24)o1	-10	6	-8	-9
COc1ccc(-c2cc3ccccc3n2CC(O)CNC(CO)(CO)CO)cc1 (stereo not drawn)	1	5	15*	-6
Cc1cccc(N(C(=O)c2snc(C(N)=O)c2N)C(C(=O)NCC2CCCO2)c2ccc3ncccc3c2)c1 (stereo not drawn)	-13	-3	-8	-23
O=C(NC1CCCCC1)C(c1ccco1)N(Cc1cccs1)C(=O)Cn1nnc2ccccc21 (stereo not drawn)	-2	3	22*	5
C=CC[n+]1ccc(/C=C2\C=Cc3cc(C)ccc3N2CC)c2ccccc21	-14	/	26*	/
O=C(CSc1nc(=O)[nH]c2c1CCCC2)Nc1cc(C(F)(F)F)cc(C(F)(F)F)c1	/	-2	/	4
CC(=O)NC(=S)c1c(N)n(Cc2ccccc2)c(=O)n(C)c1=O	-4	-17	21*	-16
COc1ccccc1S(=O)(=O)NCc1ccc(C(=O)NC2CCC(O)CC2)cc1 (stereo not drawn)	/	-7	/	/
O=C(NNc1cc(Cl)ccc1Cl)c1cccs1	-20	4	-27	-4
O=C(CSc1nnc(C2CC2)n1-c1ccccc1)NC1CCS(=O)(=O)C1 (stereo not drawn)	/	0	/	4
O=C1NCCCC1C(=O)Nc1ccccc1C(F)(F)F (stereo not drawn)	-4	-17	-11	0
Cc1cccn2c(=O)c3cc(C(=O)NCC4CCCO4)c(=N)n(C4CCCC4)c3nc12 (stereo not drawn)	-4	20	-15	14
CC(C)c1ccc(NC(=O)N2CCc3ccccc3C2)cc1	-14	32	41*	-3
SMILES	p-CIP stab down	VLA-4 inh	GPR7 antagonist	JMJD2C inh
C/C(N)=C(/C#N)C(=O)CSc1nnnn1-c1ccc(C)cc1	-3	9	15*	1
CC1=CC(=O)C=C(C)C1=NOS(=O)(=O)c1ccccc1	9	/	40*	3
COc1ccc(-c2c(-c3ccsc3)oc3ccc(N4CCOCC4)cc23)cc1	/	-13	/	4
CC(=O)N1[C@H](C)C=C[C@]1(Cc1ccccc1)C(=O)NCCc1c[nH]c2ccccc12	-6	25	13	-4
Cc1cccc(C)c1OCC(=O)Nn1c(COc2ccccc2)nc2ccccc2c1=O	-4	10	10	-3
Cc1ccc(S(=O)(=O)Cc2cc(F)c([N+](=O)[O-])cc2[N+](=O)[O-])cc1	-22	26	30*	-6
Cc1nn(CC(=O)Nc2nnc(CC(=O)N3CCCC3)s2)c(=O)c2ccccc12	-8	11	18*	13
C/C(=N\NC(=O)c1nnn(-c2nonc2N)c1C)c1ccc(-c2ccccc2)cc1	8	17	20*	-11
CN(C)CCN(C(=O)/C=C/c1cccs1)c1nc2ccc(F)cc2s1	-19	12	1	50*
Nc1ccc(-c2nc3ccc([N+](=O)[O-])cc3[nH]2)cc1	-3	-11	20*	-2
CCN1CCN(CCNC(=O)c2ccc3c(c2)N(Cc2ccc(F)cc2)C(=O)/C(=C/c2ccccc2)S3)CC1	8	13	29*	1
